14 compounds from PubChem BioAssay can be followed below.

The structures appear in SMILES notation. Activity calls are given as the source filed them.

Assay [1] has as its system Plasmodium falciparum Sir2 (PF13_0152, Sir2A). Nature of the assay: pfSir2 binders on small-molecule microarrays, primary screen, biochemical, small-molecule microarray, 635 nm fluorescence (AID 1098).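 Further: score merges spot fluorescence intensity with its signal-to-noise ratio.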 The following applies: small-molecule microarray binding, fluorescence 635 nm; higher = more signal.
The nature of assay [2]: small-molecule microarray binders of probe aDKK1, primary screen, biochemical, biotinylated probe, 635/667 nm fluorescence (AID 1099).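 Further: score merges 667nm spot fluorescence with signal to noise across triplicate slides; reference of the scale not given here.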 Particulars: higher = more signal.
Assay [3] in a line: small-molecule microarray binders of probe aCHRDL2, primary screen, biochemical, biotinylated probe, 635/667 nm fluorescence (AID 1100). The following applies: higher = more signal.
Assay [4] in a line: splicing luciferase reporter signal modulators, primary screen, spliceosome inhibition project, cell-based, HEK293, splice +/- reporter (AID 1101).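 Further: HEK293 cells carrying a splicing-competent luciferase reporter gene; test concentration not given here.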 The following applies: luminescence, 24 h, higher = more signal, called active from +8 up or from −8 down. (In general: In a reporter assay the amount or activity of a reporter protein is the signal.)
Assay [5] concerns the target Fibroblast growth factor 10 (Homo sapiens) (UniProt O15520). Nature of the assay: FGF10 binders on small-molecule microarrays, primary screen, biochemical, small-molecule microarray, 635 nm fluorescence (AID 1102). The following applies: FGF10 binding, fluorescence 635 nm, higher = more signal.
The subject of assay [6] is glycogen synthase kinase-3 (GSK3A per assay name; protocol says GSK3B). The experiment in a line: GSK3 binders on small-molecule microarrays, primary screen, biochemical, small-molecule microarray, 635 nm fluorescence, GSK3A (AID 1103). Further: the record names both GSK3A and GSK3B. Particulars: small-molecule microarray binding, fluorescence 635 nm; higher = more signal.
Assay [7] deals with Epidermal growth factor receptor (Homo sapiens) (UniProt P00533). The experiment in a line: EGFR binders on small-molecule microarrays, primary screen, biochemical, small-molecule microarray, 635 nm fluorescence (AID 1104).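 Further: score merges 667 nm emission intensity with spot signal to noise over triplicate slides.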 Particulars: EGFR binding, higher = more signal.
Assay [8] deals with Follistatin-related protein 3 (Homo sapiens) (UniProt O95633). The experiment in a line: FSTL3 binders on small-molecule microarrays, primary screen, biochemical, small-molecule microarray, 635 nm fluorescence (AID 1105).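 Further: score merges emission near 667 nm and signal to noise per printed spot across three slides.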 Particulars: FSTL3 binding, higher = more signal.
Assay [9] addresses Dickkopf-related protein 1 (Homo sapiens) (UniProt O94907). Nature of the assay: DKK1 binders on small-molecule microarrays, primary screen, biochemical, small-molecule microarray, 635 nm fluorescence scan (AID 1106).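 Further: score merges emission near 667 nm with signal to noise over three replicate slides.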 Particulars: DKK1 binding, higher = more signal.
For assay [10], the system named is Inhibin beta A chain (activin A). Nature of the assay: INHBA (activin A) binders on microarrays, primary screen, biochemical, small-molecule microarray, 635 nm fluorescence scan (AID 1107).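 Further: mouse activin A protein probed at 4.33 µg/mL on printed slides; score merges bound-protein fluorescence near 667 nm with spot signal-to-noise.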 The following applies: small-molecule microarray binding, higher = more signal.

Chain of Fibroblast growth factor 10 (Homo sapiens) (O15520 whole entry, looked up): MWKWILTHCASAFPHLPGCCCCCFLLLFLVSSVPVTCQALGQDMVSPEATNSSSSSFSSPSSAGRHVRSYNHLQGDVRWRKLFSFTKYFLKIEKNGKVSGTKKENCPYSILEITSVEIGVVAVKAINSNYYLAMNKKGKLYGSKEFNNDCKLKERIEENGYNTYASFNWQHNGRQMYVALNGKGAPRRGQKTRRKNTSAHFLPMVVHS
Chain of Epidermal growth factor receptor (Homo sapiens) (P00533 whole entry, looked up): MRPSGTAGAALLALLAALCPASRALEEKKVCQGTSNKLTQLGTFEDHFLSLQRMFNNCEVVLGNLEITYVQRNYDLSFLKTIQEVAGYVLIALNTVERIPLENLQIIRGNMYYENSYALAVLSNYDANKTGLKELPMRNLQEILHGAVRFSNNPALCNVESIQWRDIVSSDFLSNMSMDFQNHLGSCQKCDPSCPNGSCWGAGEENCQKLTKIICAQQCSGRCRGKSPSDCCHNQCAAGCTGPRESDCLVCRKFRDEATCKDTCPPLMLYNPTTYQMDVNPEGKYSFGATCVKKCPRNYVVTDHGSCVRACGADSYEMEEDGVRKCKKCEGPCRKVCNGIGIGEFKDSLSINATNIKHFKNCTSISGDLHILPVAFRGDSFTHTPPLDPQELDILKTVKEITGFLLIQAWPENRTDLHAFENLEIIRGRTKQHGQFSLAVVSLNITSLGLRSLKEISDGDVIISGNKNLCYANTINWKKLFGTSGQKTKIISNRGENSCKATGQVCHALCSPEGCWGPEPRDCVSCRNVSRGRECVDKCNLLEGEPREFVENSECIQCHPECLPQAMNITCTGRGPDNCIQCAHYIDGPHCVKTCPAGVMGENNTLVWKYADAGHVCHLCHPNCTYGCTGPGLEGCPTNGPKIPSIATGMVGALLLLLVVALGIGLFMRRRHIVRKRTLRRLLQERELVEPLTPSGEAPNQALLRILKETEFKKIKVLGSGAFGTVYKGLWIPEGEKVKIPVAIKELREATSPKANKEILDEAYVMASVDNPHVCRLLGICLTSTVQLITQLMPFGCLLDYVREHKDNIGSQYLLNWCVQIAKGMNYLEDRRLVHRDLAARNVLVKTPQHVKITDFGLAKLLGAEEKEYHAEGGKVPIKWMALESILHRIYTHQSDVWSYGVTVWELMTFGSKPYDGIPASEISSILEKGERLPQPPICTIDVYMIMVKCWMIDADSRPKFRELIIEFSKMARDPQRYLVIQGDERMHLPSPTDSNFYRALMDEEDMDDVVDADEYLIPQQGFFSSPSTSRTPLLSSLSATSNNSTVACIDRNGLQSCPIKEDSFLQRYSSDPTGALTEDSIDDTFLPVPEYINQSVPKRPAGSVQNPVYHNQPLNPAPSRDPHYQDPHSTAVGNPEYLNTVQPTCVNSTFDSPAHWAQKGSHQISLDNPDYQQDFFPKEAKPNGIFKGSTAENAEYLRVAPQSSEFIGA
Chain of Follistatin-related protein 3 (Homo sapiens) (O95633 whole entry, looked up): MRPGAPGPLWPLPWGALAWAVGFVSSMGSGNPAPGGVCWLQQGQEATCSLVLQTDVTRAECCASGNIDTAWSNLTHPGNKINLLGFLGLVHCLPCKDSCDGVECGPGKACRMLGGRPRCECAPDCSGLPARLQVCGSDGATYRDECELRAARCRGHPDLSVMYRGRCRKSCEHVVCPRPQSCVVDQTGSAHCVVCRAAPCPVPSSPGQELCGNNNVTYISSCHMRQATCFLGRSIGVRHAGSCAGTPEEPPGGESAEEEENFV
Chain of Dickkopf-related protein 1 (Homo sapiens) (O94907 whole entry, looked up): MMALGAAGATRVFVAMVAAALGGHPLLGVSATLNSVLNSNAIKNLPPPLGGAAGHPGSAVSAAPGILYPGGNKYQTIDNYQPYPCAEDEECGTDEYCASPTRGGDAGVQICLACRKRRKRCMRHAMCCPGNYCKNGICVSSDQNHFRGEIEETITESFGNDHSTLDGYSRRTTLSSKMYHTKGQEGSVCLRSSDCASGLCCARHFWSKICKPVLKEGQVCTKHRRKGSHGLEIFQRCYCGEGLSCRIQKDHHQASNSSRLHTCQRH

Turning to `O=C1OCCC/C=C\[C@H]2OC34C=CCN(c5ccc6ccccc6c5)C(=O)[C@H]3N(CCCO)C(=O)[C@@H]4C12` (stereo not given in full), the composite z-score in assay [1] was 0.548; in assay [2], -0.326; in [3], 0.445; in [5], -0.365; in [6] it was -0.216; in assay [7], -0.315. Moreover, the composite z-score in [8] was -0.451; in [9], -1.31; in [10] it was 0.479. In assay [4], the z-score was 0.752 (inactive).

`[N-]=[N+]=NCc1ccccc1[C@@H]1OC(c2ccc(OCCCO)cc2)=N[C@]1(Cc1ccccc1N=[N+]=[N-])C(=O)N1CCCCC1`: the composite z-score in assay [1] is 0.785; in [2], 0.561; in assay [3] it was 0.321; in assay [5], 0.548; in assay [6], 0.363; in [7], 0.435. For the same compound, the composite z-score was 0.491 in assay [8], -0.221 in assay [9] and 1.29 in [10]. Also, the z-score in assay [4] was 0.327 (inactive).

With `CCN(CC)c1ccc(N2CC=CC34O[C@@H]5/C=C\CCC(C)OC(=O)C5[C@H]3C(=O)N(C(C)CO)[C@@H]4C2=O)cc1` (stereo not given in full), the composite z-score was -0.516 in [1]; -0.47 in [2]; -0.514 in [3]; -0.408 in assay [5]; -0.189 in [6]; -0.455 in assay [7]. Besides, the composite z-score in assay [8] is -0.159; in assay [9], 0.492; in assay [10], 1.5. In addition, in assay [4], the z-score is 0.0828 (inactive).

`CC(=O)n1cc(C(O)C2C=CC3C(=O)N(c4ccccc4)C(=O)C3N2Nc2ccc(C(C)C)cc2)c2ccccc21` (stereo not given): the composite z-score worked out at 1.17 in [1]; 0.389 in [2]; 0.883 in [3]; 0.881 in assay [5]; 1.1 in assay [6]; 0.281 in [7]. Besides, the composite z-score in [8] came out at 0.766; in assay [9], 0.076; in assay [10], 1.02. For the same compound, in assay [4], the z-score was 0.811 (inactive).

With `CCCCCCCCCCC(O)C1C=CC2C(=O)N(c3ccccc3)C(=O)C2N1Nc1ccccc1F` (stereo not given), the composite z-score in assay [1] was 0.565; in [2], 0.0158; in [3], 0.973; in [5] it was -0.387; in assay [6], -0.676; in assay [7], -0.571. Besides, the values for the composite z-score in assay [8], in [9] and in assay [10] were -0.292, -0.867 and 1.21, respectively. In assay [4], the z-score is 1.25 (inactive).

Turning to `C=C(COC)C(=O)CC[C@@H](OC(=O)c1cccnc1)c1ccccc1OCCO`, the composite z-score was 1.4 in assay [1]; 0.403 in assay [2]; 0.647 in [3]; 0.694 in assay [5]; -0.0625 in [6]; -0.333 in assay [7]. The composite z-score is 0.529 in assay [8], 0.18 in assay [9] and 1.51 in [10]. Moreover, the z-score in [4] was 0.591 (inactive).

In the case of `O=C1C2C=CC(C(O)c3ccc(I)cc3)N(Nc3ccccc3)C2C(=O)N1c1ccccc1` (stereo not given), the composite z-score was determined as 1.1 in [1]; 1.06 in [2]; 1.21 in [3]; 0.455 in assay [5]; 1.29 in assay [6]; 0.0244 in assay [7]. Further, the composite z-score in assay [8] worked out at 0.859; in [9], 0.263; in assay [10] it was 1.06. Also, the z-score in [4] was 0.189 (inactive).

Take `Cc1ccc(S[C@]2(C(=O)NC(C)C)CC(=O)N(C(C)C)[C@@H]2c2ccc(CO)cc2I)cc1`: the composite z-score in [1] was 0.476; in assay [2], 0.0345; in [3] it was 0.706; in [5] it was -0.101; in [6], -0.498; in assay [7], -0.56. Besides, the composite z-score was 0.298 in assay [8], -0.484 in assay [9] and 0.904 in [10]. In addition, the z-score in assay [4] was -0.714 (inactive).

Consider `CC(C)C(CO)N1C(=O)[C@@H]2[C@H]3C(=O)OCC=C[C@H]3OC23C=CCN(C(C)(C)C)C(=O)[C@@H]13` (stereo not given in full), for which the composite z-score in assay [1] was 1.45; in [2], -0.293; in assay [3], -0.348; in assay [5], -1.07; in assay [6] it was -1.57; in [7], -0.257. Moreover, the composite z-score in assay [8] is -0.21; in [9] it was -0.181; in [10] it was 0.83. The z-score in [4] is 0.454 (inactive).

As for `C[C@@]12COC[C@]13C=C(Br)[C@H](C2)[C@@]1(CO1)C3=O`, the composite z-score was -0.363 in assay [1]; -0.101 in [2]; 0.262 in assay [3]; -0.732 in [5]; -1.02 in assay [6]; -0.886 in [7]. Moreover, the composite z-score in [8] is -0.449; in assay [9], -0.614; in [10], 0.701. Besides, in assay [4], the z-score was -0.374 (inactive).

Consider `Cc1nc2cc(Br)ccc2c(=O)n1Cc1cccc(O)c1`, for which the composite z-score in [1] is 0.547; in [2], -0.136; in assay [3], -0.282; in assay [5] it was 0.89; in assay [6], 0.768; in assay [7], 0.416. Moreover, the figures for the composite z-score in [8], in [9] and in assay [10] were 0.782, 1.16 and -0.022, respectively. Besides, the z-score in assay [4] is -0.0746 (inactive).

Turning to `Cc1ccc(C(C)CC(O)C2C=CC3C(=O)N(c4ccccc4)C(=O)C3N2Nc2ccc(C#N)cc2)o1` (stereo not given), the composite z-score in assay [1] turned out to be 0.966; in [2] it was 0.846; in [3] it was 0.539; in assay [5] it was 1.12; in assay [6], 1.08; in [7], 0.202. Also, the composite z-score in assay [8] was 0.913; in assay [9] it was -0.0435; in assay [10], 0.607. The z-score in assay [4] is 3.02 (inactive).

Take `COc1ccc(NC(=O)O[C@H]2[C@@H]3OC(=O)[C@H](Cc4cccc(Br)c4)C/C=C/C[C@@H](Cc4cccc(Br)c4)C(=O)O[C@H]3[C@@H](OC)O[C@@H]2CO)cc1`: the composite z-score in [1] was determined as 1.31; in assay [2], 0.13; in [3], 0.387; in [5], 0.638; in assay [6], 0.475; in assay [7] it was 0.4. Moreover, the composite z-score came out at 0.324 in [8], 0.142 in assay [9] and 0.735 in assay [10]. The z-score in [4] is 0.044 (inactive).

Consider `CN1C(=O)C2C=CC(C(O)c3cc(C(F)(F)F)cc(C(F)(F)F)c3)N(NC(=O)OC(C)(C)C)C2C1=O` (stereo not given), for which the composite z-score in [1] is 0.733; in [2], 0.781; in [3] it was 1.05; in assay [5] it was 0.959; in [6], 1.3; in [7] it was 0.497. Further, the figures for the composite z-score in assay [8], in assay [9] and in assay [10] were 1.32, -0.868 and 0.279, respectively. The z-score in assay [4] is -0.149 (inactive).
